KCNQ2 inh = inhibitors of rat KCNQ2 potassium channel. O88943. CHO-K1 KCNQ2, FluxOR thallium flux, 20 min; stronger effect = lower value. B-score at 10 µM. 1.1% of 310,000 active. AID 2156;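 active = fluorescence ratio B-score at most minus 3 library SDs, with starting brightness B-score within 2 library SDs, cut at about -5.5 in these data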
Target sequence (O88943 whole entry, looked up): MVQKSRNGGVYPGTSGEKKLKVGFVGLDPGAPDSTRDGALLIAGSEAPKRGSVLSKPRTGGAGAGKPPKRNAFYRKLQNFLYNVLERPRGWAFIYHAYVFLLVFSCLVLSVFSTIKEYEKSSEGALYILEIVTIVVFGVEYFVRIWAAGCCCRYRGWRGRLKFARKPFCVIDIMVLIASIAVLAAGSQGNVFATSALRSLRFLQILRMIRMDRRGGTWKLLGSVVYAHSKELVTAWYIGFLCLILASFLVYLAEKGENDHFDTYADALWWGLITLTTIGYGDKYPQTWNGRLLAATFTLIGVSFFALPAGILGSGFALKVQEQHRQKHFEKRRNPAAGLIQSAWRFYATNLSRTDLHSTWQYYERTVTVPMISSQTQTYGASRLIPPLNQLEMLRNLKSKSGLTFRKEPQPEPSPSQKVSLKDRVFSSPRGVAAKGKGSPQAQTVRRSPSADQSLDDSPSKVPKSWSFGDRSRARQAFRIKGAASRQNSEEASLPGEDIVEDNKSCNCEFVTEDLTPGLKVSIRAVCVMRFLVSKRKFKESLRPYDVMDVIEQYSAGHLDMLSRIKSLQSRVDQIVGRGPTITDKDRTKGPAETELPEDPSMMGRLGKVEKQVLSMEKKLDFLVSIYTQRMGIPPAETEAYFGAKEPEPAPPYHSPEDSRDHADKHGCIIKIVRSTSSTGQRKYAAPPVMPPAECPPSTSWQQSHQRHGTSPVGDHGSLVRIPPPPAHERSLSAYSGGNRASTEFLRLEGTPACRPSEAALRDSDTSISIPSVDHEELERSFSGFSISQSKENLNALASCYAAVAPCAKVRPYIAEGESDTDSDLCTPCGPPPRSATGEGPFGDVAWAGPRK
KCNQ2 pot = KCNQ2 (rat) channel potentiation; CHO-K1 KCNQ2, FluxOR thallium flux fluorescence; stronger effect = higher value; B-score at 10 µM; 0.54% of 310,000 active;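 active = fluorescence ratio B-score at least 3 SD of library B-scores, with initial fluorescence B-score within 3 of them, cut at about 5.3 in these data; same plate scores as AID 2156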;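 also: B-score of peak minus minimum over baseline fluorescence ratio after K+ and Tl+ stimulus; positive B-score means potentiation of KCNQ2 with more thallium influx and brighter signal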
Kir21 conf inh = confirmation of mouse Kir2.1 potassium channel inhibitors; Tl flux remaining, % of negative control (stronger effect = lower value), % at 10 µM; Kir2.1-expressing cells, FluxOR thallium flux fluorescence; stronger effect = lower value; 41% of 2,300 active; shares compounds with KCNQ2 pot; AID 2032;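 active = Primary-screen hit whose thallium flux fell at least 3 control SD below untreated wells in both duplicates, with normal baseline fluorescence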;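 also: 0% = blank wells without stimulus and 100% = stimulated no-compound controls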
HEK293 Tl flux = parental HEK293 activity in Kir2.1 inhibitor counter-screen; shares compounds with KCNQ2 pot; AID 2105; 19% of 2,300 active; parental HEK293 cells, FluxOR thallium flux fluorescence; 0% = unstimulated blank wells; FluxOR signal as % of negative control (100 = no effect), % at 10 µM;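 active = dye signal at least 3 control SD above or below untreated wells in both duplicates, raw fluorescence within 3, either direction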;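 also: percent is based on the flux ratio of peak minus minimum fluorescence over baseline F0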
CHO-K1 ctr = parental CHO-K1 activity in KCNQ2 potentiator counter-screen. parental CHO-K1 cells, FluxOR thallium flux fluorescence; zero = vehicle mean+3SD, 100% = vehicle-minus-blank window. 43% of 1,200 active. activity increase over 3SD of controls, % at 10 µM. shares compounds with KCNQ2 pot;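 active = signal rise of at least 3 SD above the untreated control mean, in both duplicate wells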;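 also: counter screen of KCNQ2 potentiator hits so any rise reflects channel-independent effects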
KCNQ1 sel pot = selectivity of KCNQ2 potentiators: effect on human KCNQ1 | shares compounds with KCNQ2 pot | CHO KCNQ1 stable, FluxOR thallium flux fluorescence; beyond 3SD, as % of vehicle-control signal | activation over 3SD threshold, % at 10 µM | 28% of 1,200 active | AID 2283;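 active = fluorescence ratio rise of at least 3 SD of vehicle wells above their mean, in both replicate wells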;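 also: 0% = vehicle mean plus 3 SD and 100% = vehicle minus unstimulated blank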
KCNQ2 pot confirm = confirmation of rat KCNQ2 potassium channel potentiators. shares compounds with KCNQ2 pot. potentiation, less the hit threshold, % at 10 µM. 68% of 1,200 active. CHO-KCNQ2 cells, FluxOR thallium flux fluorescence;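 active = fluorescence ratio rising 3 SD or more over the vehicle control mean in both replicates, plus primary screen hit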;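 also: peak minus minimum thallium fluorescence divided by baseline after K/Tl stimulus; 0% = vehicle mean plus 3 SD and 100% = vehicle minus unstimulated blank difference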
Kir2-1 sel = selectivity of KCNQ2 potentiators: effect on mouse Kir2.1; shares compounds with KCNQ2 pot; HEK293 Kir2.1, FluxOR thallium flux fluorescence; activity over 3SD threshold, % at 10 µM; 2% of 1,200 active; AID 2345;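 active = fluorescence ratio rise of at least 3 SD above the vehicle-control mean, seen in both replicates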;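 also: 0% = vehicle mean plus 3 SD and 100% = vehicle minus no-stimulus blank window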
KCNQ2 W236L pot = potentiates the retigabine-insensitive rat KCNQ2 W236L mutant channel; shares compounds with KCNQ2 pot; CHO KCNQ2-W236L, automated patch clamp current; current increase over 3SD of negative controls (%), stronger effect = higher value, % at 25 µM; 10% of 940 active; AID 2558;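 active = current increase at least 3 SD of the untreated controls above them in both duplicate recordings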
An asterisk follows results filed as active. This is a sample that favours compounds with a hit; in the whole collection about 1.6% have one here.

CC(NC(=S)NC1CCCCC1)c1ccc(C(C)(C)C)cc1 (configuration not stated) was read as KCNQ2 inh inactive, KCNQ2 pot 9.9*, Kir21 conf inh inactive, HEK293 Tl flux inactive, CHO-K1 ctr -6, KCNQ1 sel pot -18, KCNQ2 pot confirm 16*, Kir2-1 sel -34 and KCNQ2 W236L pot inactive.
`CC(C)c1cc(Br)ccc1OCCCN1C(=O)NC(C)(C)C1=O` gave KCNQ2 inh inactive, Kir21 conf inh inactive and HEK293 Tl flux inactive.
Screening O=C(NCCC1=CCCCC1)c1ccc(-n2cncn2)c([N+](=O)[O-])c1 returned KCNQ2 inh inactive and KCNQ2 pot 0.09.
Cc1nc(-c2ccccc2)sc1-c1nc(-c2cccnc2)ncc1S(=O)(=O)c1ccccc1 was read as KCNQ2 inh inactive.
Screening Cc1cc(C(=S)N2CCOCC2)c(C)n1-c1ccc(F)cc1 returned KCNQ2 inh inactive.
For Cc1ccc(-c2nc3ccccn3c2NCc2ccc3c(c2)OCO3)cc1 the results were KCNQ2 inh inactive, Kir21 conf inh 76%* and HEK293 Tl flux inactive.
COc1cc2nc(CN3CCC(C(O)(c4ccccc4)c4ccccc4)CC3)[nH]c(=O)c2cc1OC was read as KCNQ2 inh inactive and KCNQ2 pot 0.77.
Cc1nnc(NC(=O)CCNC(=O)c2ccccc2Cl)s1 was read as KCNQ2 inh inactive.
`O=C(NC1CCN(Cc2ccccc2)CC1)c1ccc(Cl)cc1Cl` gave KCNQ2 inh inactive, Kir21 conf inh 76%* and HEK293 Tl flux inactive.
Screening Cc1c(C(=O)OCC(=O)N2CCC(C)CC2)oc2ccccc12 returned KCNQ2 inh inactive, KCNQ2 pot 11*, Kir21 conf inh inactive, HEK293 Tl flux inactive, CHO-K1 ctr 14*, KCNQ1 sel pot -5, KCNQ2 pot confirm 17*, Kir2-1 sel -32 and KCNQ2 W236L pot inactive.
Screening CCn1c(CSCc2ccc(C)cc2)nnc1SCC(=O)NCc1ccccc1 returned KCNQ2 inh inactive, Kir21 conf inh inactive and HEK293 Tl flux inactive.
Cc1ccc(S(=O)(=O)N2CCCCC2)cc1C(=O)NCCCN1CCOCC1 was read as KCNQ2 inh inactive and KCNQ2 pot 1.2.
Screening Cc1ccc[n+](CC(=O)Nc2cc(C(F)(F)F)ccc2Cl)c1 returned KCNQ2 inh inactive and KCNQ2 pot 1.7.
Screening Cn1nc(C(=O)NC2CCCCC2)c2c1-c1ccccc1SC2 returned KCNQ2 inh inactive.
COc1ccc(CNCCC(c2ccc(OC(C)C)cc2)c2ccccc2OC)cc1OC (configuration not stated) was read as KCNQ2 inh inactive.
CCOC(=O)CSc1nc2sc(C)c(C)c2c(=O)[nH]1 was read as KCNQ2 inh inactive and KCNQ2 pot 1.1.
COc1ccc(CNC(=O)Cn2cc3c(n2)CCCCC3)cc1 was read as KCNQ2 inh inactive and KCNQ2 pot 0.78.
Screening Fc1cccc2sc(Nc3nnc(-c4ccco4)o3)nc12 returned KCNQ2 inh inactive, KCNQ2 pot 16*, Kir21 conf inh inactive, HEK293 Tl flux 310%*, CHO-K1 ctr 130*, KCNQ1 sel pot -2, KCNQ2 pot confirm 45*, Kir2-1 sel -35 and KCNQ2 W236L pot inactive.
CCOC(=O)C1CCN(Cc2cccc(OCc3ccccc3)c2)CC1 was read as KCNQ2 inh inactive, Kir21 conf inh 20%* and HEK293 Tl flux inactive.
`O=C(CSCCN1C(=O)c2ccccc2C1=O)Nc1ccc2ccccc2c1` gave KCNQ2 inh inactive.
For CSc1ccc(CN2CCN(C(=O)CC(C)C)CC2)cc1 the results were KCNQ2 inh inactive.
CN1CCC(N(C)C(=O)c2cc(=O)c3ccccc3o2)CC1 was read as KCNQ2 inh inactive, Kir21 conf inh inactive and HEK293 Tl flux inactive.
`C=CCNC(=O)C1(c2ccccc2)CC1(Cl)Cl` (configuration not stated) gave KCNQ2 inh inactive.
For C/C=C/c1ccc(OCC(O)CNCCc2ccc(OC)cc2)c(OC)c1 (configuration not stated) the results were KCNQ2 inh inactive, Kir21 conf inh inactive and HEK293 Tl flux inactive.
For CCc1ccc(N2CC(C(=O)OCC(=O)c3c(N)n(CC(C)C)c(=O)n(C)c3=O)CC2=O)cc1 (configuration not stated) the results were KCNQ2 inh inactive and KCNQ2 pot 2.5.
Cc1ccc(NCN2C(=O)C3C4CCC(C4)C3C2=O)cc1 (configuration not stated) was read as KCNQ2 inh inactive, KCNQ2 pot 6.2*, Kir21 conf inh inactive, HEK293 Tl flux inactive, CHO-K1 ctr -25, KCNQ1 sel pot -35, KCNQ2 pot confirm -19 and Kir2-1 sel -42.
Screening CCCCC(=O)Nc1c2c(nn1-c1ccc(C)cc1)CS(=O)(=O)C2 returned KCNQ2 inh inactive and KCNQ2 pot 0.04.
Screening Cc1c(CCOC(=O)C23CC4(C)CC(C)(CC(C)(C4)C2)C3)sc[n+]1CC(=O)c1ccccc1 returned KCNQ2 inh inactive.
Screening CC(=O)c1c(N2CCN(Cc3ccccc3)CC2)[nH]c(-c2ccccc2)nc1=S returned KCNQ2 inh inactive, KCNQ2 pot 6.2*, Kir21 conf inh inactive, HEK293 Tl flux 208%*, CHO-K1 ctr -18, KCNQ1 sel pot 54*, KCNQ2 pot confirm 2.3*, Kir2-1 sel -35 and KCNQ2 W236L pot inactive.
Screening CCOc1ccc(NC(=O)c2ccco2)cc1 returned KCNQ2 inh inactive and KCNQ2 pot 1.8.
Screening CN(CC(=O)Nc1ccc(F)c(F)c1F)C(=O)c1ccc2c(c1)S(=O)(=O)N=C1CCCCCN12 returned KCNQ2 inh inactive and KCNQ2 pot 2.5.
For CCOC(=O)Nc1c(O)ccc2oc(C)c(-c3ccccc3)c12 the results were KCNQ2 inh inactive, KCNQ2 pot 3.3, Kir21 conf inh 28%* and HEK293 Tl flux inactive.
